Experimental data taken from the supplement of paper PMC11624193, “Coupling cellular drug-target engagement to downstream pharmacology with CeTEAM” (Nature Communications, 2024).

The compounds below were run against PARP1 L713F-nLuc biosensor (HCT116) (UniProt P09874) (assay: PARP1 L713F-nLuc/akaLuc ratio relative to DMSO control (biosensor stabilization) (fold change); higher = more PARP1 biosensor stabilization (target engagement / stabilizer), active = hit call of the paper). Settings: stock concentration (mM; final µM = stock mM x 1): 10; 24 h;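 active = log2 fold change beyond 2 SD from the library mean after excluding viability outliers; inactive = within 2 SD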.
PARP1 L713F-nLuc biosensor (HCT116), sequence (P09874 whole entry L713F, looked up): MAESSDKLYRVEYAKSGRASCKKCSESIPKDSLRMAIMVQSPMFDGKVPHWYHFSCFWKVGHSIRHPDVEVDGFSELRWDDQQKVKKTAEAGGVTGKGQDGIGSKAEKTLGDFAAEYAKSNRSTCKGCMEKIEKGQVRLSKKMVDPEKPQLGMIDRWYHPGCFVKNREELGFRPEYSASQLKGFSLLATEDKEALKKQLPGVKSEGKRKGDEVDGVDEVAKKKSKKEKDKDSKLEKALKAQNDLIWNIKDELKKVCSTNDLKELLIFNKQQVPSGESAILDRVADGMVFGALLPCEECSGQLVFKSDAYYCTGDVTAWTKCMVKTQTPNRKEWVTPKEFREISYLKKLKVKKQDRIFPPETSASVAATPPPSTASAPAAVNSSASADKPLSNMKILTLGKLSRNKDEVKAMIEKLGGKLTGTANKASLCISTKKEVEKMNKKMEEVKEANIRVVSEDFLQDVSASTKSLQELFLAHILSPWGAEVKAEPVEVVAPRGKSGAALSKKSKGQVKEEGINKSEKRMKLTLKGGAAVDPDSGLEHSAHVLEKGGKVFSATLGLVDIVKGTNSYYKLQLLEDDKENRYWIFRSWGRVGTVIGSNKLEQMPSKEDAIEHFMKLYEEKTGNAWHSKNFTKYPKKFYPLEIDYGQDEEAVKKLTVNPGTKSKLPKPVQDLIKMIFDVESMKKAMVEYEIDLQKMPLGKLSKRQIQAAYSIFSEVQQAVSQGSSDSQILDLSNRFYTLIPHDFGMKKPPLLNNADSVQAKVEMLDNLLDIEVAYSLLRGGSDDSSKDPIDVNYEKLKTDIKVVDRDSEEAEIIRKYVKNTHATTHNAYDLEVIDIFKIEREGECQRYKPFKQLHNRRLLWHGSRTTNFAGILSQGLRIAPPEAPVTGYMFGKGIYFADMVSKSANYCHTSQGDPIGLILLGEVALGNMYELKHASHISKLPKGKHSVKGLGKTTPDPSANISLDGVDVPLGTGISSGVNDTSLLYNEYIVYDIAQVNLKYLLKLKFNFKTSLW

SMILES | PARP1 L713F-nLuc/akaLuc ratio
CO[C@H]1CNC[C@@H](OCC2CCC(F)(F)CC2)[C@@H]1Nc1ncc(-c2cncc(C)c2)c2cc(C)c(=O)[nH]c12 | 1.63 (inactive)
CC(C)(C)NC(=O)[C@H]1CC[C@H]2[C@@H]3CC[C@H]4NC(=O)C=C[C@]4(C)[C@H]3CC[C@]12C [Finasteride] | 1.22 (inactive)
CCN(CC)C(=O)c1ccc(Nc2nc(OCC3CCCCC3)c3[nH]cnc3n2)cc1 | 0.71 (inactive)
COc1cc2c(NC3CCN(C4CCCCC4)CC3)nc(N3CCCN(C(C)C)CC3)nc2cc1OCCCN1CCCCC1 | 0.886 (inactive)
CCOC(=O)c1ccnc(CNCC(=O)N(CC)CCN(C)C)c1 | 2.92 (active)
N[C@@H]1CCCN(c2c(/C=C3\SC(=O)NC3=O)cccc2-c2ccccc2)C1 | 0.726 (inactive)
N#Cc1cc2cc(CN3CCC(Nc4ncnc5sc(CC(F)(F)F)cc45)CC3)ccc2[nH]1 | 1.05 (inactive)
O=c1[nH]c(CSC2CCC(O)CC2)nc2cc(OCC3CC3)cc(F)c12 (centres undefined) | 1.21 (inactive)
Cc1c(CN2CCC(Nc3ncnc4sc(CC(F)(F)F)cc34)CC2)ccc2c1cc(C#N)n2Cc1cn[nH]c1 | 0.806 (inactive)
